Assay results as given in PubChem BioAssay AID1159580 (chemical genetic matrix, 2015).
The whole screen tested about 5,500 compounds, of which about 2,000 (36%) were called active. About 18% were inconclusive and are not listed. Rule as the data show it: active = normalized growth mostly below about 0.91 (no sharp cut-off); inconclusive = no clear call, values can overlap the other calls; inactive = mostly above about 0.92. Some of the results follow.

Assay: chemical genetic growth profiling, strain panel (AID 1159580);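 also: tested at 20 µM; growth read once vehicle control cultures reached saturation at 30 °C; 1 = growth at the plate median or of vehicle wells; lower values mean less growth of the strain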
Conditions: growth OD

Measured: normalized growth

CCN(CCO)CCCC(C)Nc1ccnc2cc(Cl)ccc12 (configuration not stated)
inactive: S. cerevisiae deletion strains, locus YJR075W, strain HOC1, stronger effect = lower value 1.01 | S. cerevisiae deletion strains, locus YKL009W, strain mrt4, stronger effect = lower value 1.03 | S. cerevisiae deletion strains, locus YKL068W, stronger effect = lower value 0.998 | S. cerevisiae deletion strains, locus YKL085W, strain MDH1 (second series), stronger effect = lower value 1 | S. cerevisiae deletion strains, locus YKL085W, strain MDH1, stronger effect = lower value 1 | S. cerevisiae deletion strains, locus YKL160W, strain elf1, stronger effect = lower value 0.995 | S. cerevisiae deletion strains, locus YKL190W, strain CNB1, stronger effect = lower value 1.02 | S. cerevisiae deletion strains, locus YKR001C, strain vps1, stronger effect = lower value 1.03 | S. cerevisiae deletion strains, locus YKR026C, strain gcn3, stronger effect = lower value 1 | S. cerevisiae deletion strains, locus YKR091W, strain srl3, stronger effect = lower value 1 | S. cerevisiae deletion strains, locus YLL001W, strain dnm1, stronger effect = lower value 0.988 | S. cerevisiae deletion strains, locus YLL026W, stronger effect = lower value 1.01 | S. cerevisiae deletion strains, locus YLL041C, strain sdh2, stronger effect = lower value 1.01 | S. cerevisiae deletion strains, locus YLR027C, strain aat2, stronger effect = lower value 1 | S. cerevisiae deletion strains, locus YLR039C, strain RIC1, stronger effect = lower value 1.04 | S. cerevisiae deletion strains, locus YLR058C, strain SHM2, stronger effect = lower value 1.01 | S. cerevisiae deletion strains, locus YLR102C, strain apc9, stronger effect = lower value 1.01 | S. cerevisiae deletion strains, locus YLR113W, strain HOG1, stronger effect = lower value 1.03 | S. cerevisiae deletion strains, locus YLR221C, strain rsa3, stronger effect = lower value 0.996 | S. cerevisiae deletion strains, locus YLR258W, strain gsy2, stronger effect = lower value 0.999 | S. cerevisiae deletion strains, locus YLR262C, strain YPT6 (second series), stronger effect = lower value 0.989 | S. cerevisiae deletion strains, locus YLR262C, strain YPT6, stronger effect = lower value 1.06 | S. cerevisiae deletion strains, locus YLR268W, strain sec22, stronger effect = lower value 1.02 | S. cerevisiae deletion strains, locus YLR320W, strain mms22, stronger effect = lower value 0.997 | S. cerevisiae deletion strains, locus YLR330W, strain CHS5, stronger effect = lower value 1.01 | S. cerevisiae deletion strains, locus YLR342W, strain FKS1 (second series), stronger effect = lower value 1.02 | S. cerevisiae deletion strains, locus YLR342W, strain FKS1, stronger effect = lower value 0.997 | S. cerevisiae deletion strains, locus YLR357W, strain rsc2, stronger effect = lower value 1.02 | S. cerevisiae deletion strains, locus YLR370C, strain arc18, stronger effect = lower value 1 | S. cerevisiae deletion strains, locus YLR371W, strain rom2, stronger effect = lower value 1 | S. cerevisiae deletion strains, locus YLR384C, strain iki3, stronger effect = lower value 1 | S. cerevisiae deletion strains, locus YLR418C, strain cdc73, stronger effect = lower value 1.04 | S. cerevisiae deletion strains, locus YML016C, strain PPZ1, stronger effect = lower value 1 | S. cerevisiae deletion strains, locus YML032C, strain rad52, stronger effect = lower value 1.05 | S. cerevisiae deletion strains, locus YML120C, strain ndi1, stronger effect = lower value 0.999 | S. cerevisiae deletion strains, locus YML124C, strain tub3, stronger effect = lower value 1.01 | S. cerevisiae deletion strains, locus YMR058W, strain fet3, stronger effect = lower value 1 | S. cerevisiae deletion strains, locus YMR078C, strain ctf18, stronger effect = lower value 1.03 | S. cerevisiae deletion strains, locus YMR125W, strain sto1, stronger effect = lower value 1 | S. cerevisiae deletion strains, locus YMR129W, stronger effect = lower value 1 | S. cerevisiae deletion strains, locus YMR205C, strain PFK2, stronger effect = lower value 0.986 | S. cerevisiae deletion strains, locus YMR223W, strain ubp8, stronger effect = lower value 1.02 | S. cerevisiae deletion strains, locus YMR231W, strain pep5, stronger effect = lower value 0.987 | S. cerevisiae deletion strains, locus YMR263W, strain SAP30, stronger effect = lower value 1.01 | S. cerevisiae deletion strains, locus YMR307W, strain GAS1, stronger effect = lower value 1.11 | S. cerevisiae deletion strains, locus YNL067W, strain RPL9B, stronger effect = lower value 1.01 | S. cerevisiae deletion strains, locus YNL071W, strain lat1, stronger effect = lower value 1 | S. cerevisiae deletion strains, locus YNL128W, strain TEP1, stronger effect = lower value 1.02 | S. cerevisiae deletion strains, locus YNL153C, strain GIM3, stronger effect = lower value 1 | S. cerevisiae deletion strains, locus YNL183C, strain NPR1, stronger effect = lower value 0.952 | S. cerevisiae deletion strains, locus YNL209W, strain ssb2, stronger effect = lower value 1 | S. cerevisiae deletion strains, locus YNL233W, strain BNI4, stronger effect = lower value 1.01 | S. cerevisiae deletion strains, locus YNL248C, strain rpa49, stronger effect = lower value 1 | S. cerevisiae deletion strains, locus YNL250W, strain rad50, stronger effect = lower value 1.03 | S. cerevisiae deletion strains, locus YNL271C, strain bni1, stronger effect = lower value 1.01 | S. cerevisiae deletion strains, locus YNL298W, strain CLA4, stronger effect = lower value 1.02 | S. cerevisiae deletion strains, locus YNL307C, strain MCK1, stronger effect = lower value 1.01 | S. cerevisiae deletion strains, locus YNL322C, strain KRE1 (second series), stronger effect = lower value 1 | S. cerevisiae deletion strains, locus YNL322C, strain KRE1, stronger effect = lower value 1.01 | S. cerevisiae deletion strains, locus YNR049C, strain mso1, stronger effect = lower value 0.999 | S. cerevisiae deletion strains, locus YNR052C, strain pop2, stronger effect = lower value 1.02 | S. cerevisiae deletion strains, locus YOL006C, strain TOP1, stronger effect = lower value 1.01 | S. cerevisiae deletion strains, locus YOL012C, strain htz1 0.994 | S. cerevisiae deletion strains, locus YOL147C, strain pex11, stronger effect = lower value 1.02 | S. cerevisiae deletion strains, locus YOR001W, strain rrp6, stronger effect = lower value 1 | S. cerevisiae deletion strains, locus YOR061W, strain CKA2, stronger effect = lower value 1.01 | S. cerevisiae deletion strains, locus YOR069W, strain VPS5, stronger effect = lower value 1.01 | S. cerevisiae deletion strains, locus YOR070C, strain gyp1, stronger effect = lower value 0.995 | S. cerevisiae deletion strains, locus YOR080W, strain dia2, stronger effect = lower value 0.997 | S. cerevisiae deletion strains, locus YOR083W, strain WHI5, stronger effect = lower value 0.996 | S. cerevisiae deletion strains, locus YOR106W, strain vam3, stronger effect = lower value 1.01 | S. cerevisiae deletion strains, locus YOR136W, strain idh2, stronger effect = lower value 1.03 | S. cerevisiae deletion strains, locus YOR144C, strain elg1, stronger effect = lower value 1.02 | S. cerevisiae deletion strains, locus YOR184W, strain ser1, stronger effect = lower value 1.03 | S. cerevisiae deletion strains, locus YOR231W, strain MKK1, stronger effect = lower value 1.02 | S. cerevisiae deletion strains, locus YOR265W, strain rbl2, stronger effect = lower value 1.04 | S. cerevisiae deletion strains, locus YOR270C, strain vph1, stronger effect = lower value 1.03 | S. cerevisiae deletion strains, locus YOR290C, strain snf2, stronger effect = lower value 1.03 | S. cerevisiae deletion strains, locus YOR316C, strain cot1, stronger effect = lower value 1.01 | S. cerevisiae deletion strains, locus YPL051W, strain arl3, stronger effect = lower value 0.995 | S. cerevisiae deletion strains, locus YPL055C, strain LGE1, stronger effect = lower value 1.04 | S. cerevisiae deletion strains, locus YPL078C, strain atp4, stronger effect = lower value 1.01 | S. cerevisiae deletion strains, locus YPL106C, strain sse1, stronger effect = lower value 0.991 | S. cerevisiae deletion strains, locus YPL240C, strain hsp82, stronger effect = lower value 1 | S. cerevisiae deletion strains, locus YPL241C, strain CIN2, stronger effect = lower value 1.01 | S. cerevisiae deletion strains, locus YPL256C, strain CLN2, stronger effect = lower value 0.966 | S. cerevisiae deletion strains, locus YPR119W, strain clb2, stronger effect = lower value 1.01 | S. cerevisiae deletion strains, locus YPR141C, strain kar3, stronger effect = lower value 1.02 | S. cerevisiae deletion strains, locus YPR163C, strain tif3, stronger effect = lower value 1.01 | S. cerevisiae deletion strains, locus YPR167C, strain met16, stronger effect = lower value 1.01 | S. cerevisiae deletion strains, strain wtn01, stronger effect = lower value 1.01 | S. cerevisiae strains, strain wild type, stronger effect = lower value 1.02
